Assay [1] in a line: qHTS assay for small molecule agonists of the p53 signaling pathway (AID 651631; calls by dose curve; further: nearly all actives have a fitted effect of over 15% in size). Put shortly: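 Testing took place in human colorectal HCT-116 cells with stable p53RE-driven beta-lactamase. After 16 h of compound exposure at 37 °C, a FRET substrate was added and fluorescence recorded 2 h later.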
On the technique in general: qHTS replaces the single test concentration by a dilution series.

Assay [2] is described as follows: qHTS assay for small molecules that induce genotoxicity in human embryonic kidney cells expressing luciferase-tagged ATAD5 (AID 651632). Further: nearly all actives have a fitted effect of over 15% in size. Put shortly:
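Luminescence read-out: after 16 hr compound exposure at 37C, ATAD5-luciferase HEK293T cells received Amplite, 30 min RT, then CCD imaging. A rise in signal marks genotoxic stress.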

Assay [3] in a line: qHTS assay for small molecule agonists of the p53 signaling pathway - cell viability (AID 651633; calls by dose curve; further: series mostly up to about 83 µM; nearly all actives have a fitted effect of over 30% in size). Put shortly:
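p53RE-bla cells, seeded at 4,000 per well and rested 5 h at 37 C/5% CO2, received compounds in DMSO for 16 h at 37 C. CellTiter-Glo was then added, and luminescence was read after 30 min at room temperature to gauge cytotoxicity.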

A short description of assay [4]: qHTS assay for small molecules that induce genotoxicity in human embryonic kidney cells expressing luciferase-tagged ATAD5 - cell viability (AID 651634; calls by dose curve; further: nearly all actives have a fitted effect of over 25% in size). Put shortly:
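HEK293T ATAD5-luc cells, 2,000/well; compound 15.5 hr, 37C/5% CO2; CellTiter-Fluor 30 min, 37C; fluorescence read.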

Assay [5] is described as follows: qHTS assay for small molecule disruptors of the mitochondrial membrane potential - cell viability (AID 720634; calls by dose curve;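 further: human HepG2 liver cancer cells; series mostly up to about 83 µM; nearly all actives have a fitted effect of over 20% in size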). An outline of the steps: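 Luminescence from CellTiter-Glo (ATP content) gave viability in HepG2 cells, read in the same wells as the MMP dye assay after 1 hr compound exposure at 37 C.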
The nature of assay [6]: qHTS assay for small molecule disruptors of the mitochondrial membrane potential (AID 720635). Further: potency means the concentration at half of the fitted maximal effect. Put shortly:
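HepG2 cells (2,000/well) attached overnight at 37C, then took compound for 1 hr at 37C, 5% CO2. Mito-MPS dye was added for 30 min; fluorescence was read at 490/535 nm (monomers) and 540/590 nm (aggregates).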

Assay [7] in a line: qHTS assay to test for compound auto fluorescence at 590 nm (red) in HepG2 cells (AID 720674). Put shortly:
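Rose Bengal sodium served as the red fluorophore standard. HepG2 monolayers (overnight attachment, MEM with 10% FBS) were exposed to test compounds for 1 hr at 37 C and read at Ex 540/Em 590 nm.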

The nature of assay [8]: qHTS assay to test for compound auto fluorescence at 535 nm (green) in HepG2 cells (AID 720675).
Assay [9] can be described thus: qHTS assay to test for compound auto fluorescence at 590 nm (red) in HEK293 cells (AID 720679). An outline of the steps:
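Using HEK293 cells at 2,000 per well, the screen added 23 nL of each compound after cell attachment and incubated overnight (37C, 5% CO2). The plate reader then captured red-label fluorescence, Ex/Em 540/590nm.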

A short description of assay [10]: qHTS assay to test for compound auto fluorescence at 535 nm (green) in HEK293 cells (AID 720680).
A short description of assay [11]: qHTS assay to test for compound auto fluorescence at 460 nm (blue) in HEK293 cell free culture (AID 720681). An outline of the steps:
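Test compounds were pinned into cell-free culture medium (DMEM with 10% FBS) and fluorescence was read directly at Ex/Em 405/460 nm. Signals were expressed as fluorescence equivalents of triamterene, with DMSO vehicle as control.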

A short description of assay [12]: qHTS assay to test for compound auto fluorescence at 535 nm (green) in HEK293 cell free culture (AID 720682). Put shortly: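 DMEM + 10% FBS, cell-free; cpd or DMSO pinned in; Ex485/Em535 read; output as fluorescein-equivalent signal.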
Assay [13] is described as follows: qHTS assay to test for compound auto fluorescence at 590 nm (red) in HEK293 cell free culture (AID 720683). An outline of the steps:
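Tox21 10K library compounds were pinned into cell-free DMEM with 10% FBS and fluorescence was read at excitation 540 nm. Activity is expressed as Rose Bengal sodium equivalency.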

Assay [14] in a line: qHTS assay to test for compound auto fluorescence at 590 nm (red) in HepG2 cell free culture (AID 720684). An outline of the steps:
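Ex 540 / Em 590 nm read of compound in cell-free MEM (10% FBS). Rose Bengal sodium reference.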

The nature of assay [15]: qHTS assay to test for compound auto fluorescence at 460 nm (blue) in HepG2 cell free culture (AID 720685). Put shortly:
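Cell-free plates of MEM plus 10% FBS received 23 nL compound or DMSO vehicle; blue-channel (405/460 nm) intensity scored against triamterene as reference fluorophore.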

Assay [16] is described as follows: qHTS assay to test for compound auto fluorescence at 535 nm (green) in HepG2 cell free culture (AID 720686).
Assay [17] is described as follows: qHTS assay to test for compound auto fluorescence at 460 nm (blue) in HepG2 cells (AID 720687). An outline of the steps:
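Cells (2,000/well in MEM with 10% FBS) attached overnight at 37 C, then were exposed to compound or DMSO for 1 hr at 37 C, 5% CO2. Fluorescence read at Ex/Em 405/460 nm, expressed as triamterene-equivalent signal.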

Assay [18] has as its target Glucocorticoid receptor (Homo sapiens) (UniProt P04150). Kind of assay: qHTS assay to identify small molecule agonists of the glucocorticoid receptor (GR) signaling pathway (AID 720691; active means well fitted activation curve with a large enough effect in the signal ratio in the repeat runs, not every such curve was filed as active; the % refers to the signal ratio). An outline of the steps: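 HeLa GR-bla reporter line; cells pre-incubated 4 h, compound in DMSO 18 h at 37 C; LiveBLAzer B/G FRET substrate 2 h RT; fluorescence intensity read-out.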

Assay [19] shares this target. Kind of assay: qHTS assay to identify small molecule antagonists of the glucocorticoid receptor (GR) signaling pathway (AID 720692; active means well fitted inhibition curve with a large enough effect in the signal ratio in the repeat runs, not every such curve was filed as active; the % refers to the signal ratio). Put shortly: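 Read-out: beta-lactamase FRET substrate fluorescence, 2 h at room temperature, in HeLa cells stably carrying a GRE-driven bla reporter. Compounds were co-incubated with 5 nM dexamethasone agonist (final) for 18 h at 37 C.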

Assay [20] can be described thus: qHTS assay to test for compound auto fluorescence at 460 nm (blue) in HEK293 cells (AID 720678). Put shortly:
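Measured: blue fluorescence (Ex 405/Em 460 nm) of compound-treated HEK293 cells, incubated overnight at 37C with 5% CO2 and scaled to triamterene equivalents.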

Here are results for seven molecules from PubChem BioAssay (Tox21).

SMILES strings stand for the structures. Unmarked numbers belong to inactive results. Inconclusive results are not listed. Activity calls are given as the source filed them. Unless noted, the call rests on the fitted dose curve; in most records, active means well fitted curve in the direction sought with a large enough effect in the repeat runs; inconclusive means weak or mixed curves; inactive means no such curve, though single readings can be large; an effect the other way counts as inactive or inconclusive.
On the % scale 0 is the no-effect control and ±100 the full control effect.

Sequence of Glucocorticoid receptor (Homo sapiens) (P04150 whole entry, looked up): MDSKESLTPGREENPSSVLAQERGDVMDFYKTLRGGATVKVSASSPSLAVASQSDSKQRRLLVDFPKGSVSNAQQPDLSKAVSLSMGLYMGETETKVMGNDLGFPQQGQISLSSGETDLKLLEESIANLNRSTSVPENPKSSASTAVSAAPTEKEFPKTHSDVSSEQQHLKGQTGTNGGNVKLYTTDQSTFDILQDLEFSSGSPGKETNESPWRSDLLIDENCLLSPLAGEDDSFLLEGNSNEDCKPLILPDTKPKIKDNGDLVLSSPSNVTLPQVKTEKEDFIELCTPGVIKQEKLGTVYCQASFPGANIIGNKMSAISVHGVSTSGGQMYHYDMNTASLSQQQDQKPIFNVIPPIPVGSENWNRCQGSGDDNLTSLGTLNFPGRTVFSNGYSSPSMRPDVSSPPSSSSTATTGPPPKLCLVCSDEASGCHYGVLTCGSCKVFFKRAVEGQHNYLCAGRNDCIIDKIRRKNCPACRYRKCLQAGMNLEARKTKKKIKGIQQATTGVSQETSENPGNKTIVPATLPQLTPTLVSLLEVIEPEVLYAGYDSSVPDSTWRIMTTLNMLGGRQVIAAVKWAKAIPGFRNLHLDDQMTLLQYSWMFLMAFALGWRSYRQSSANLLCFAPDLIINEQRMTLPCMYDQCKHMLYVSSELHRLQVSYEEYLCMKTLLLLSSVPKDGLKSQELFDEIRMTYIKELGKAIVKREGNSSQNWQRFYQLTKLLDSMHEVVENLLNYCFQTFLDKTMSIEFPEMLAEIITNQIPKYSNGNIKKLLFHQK

As to `CC(C)(C)NC[C@H](O)c1ccc(O)cc1Cl`, the Potency entry in [1], in assay [3], in assay [4], in assay [5] and in [6] was “inactive” throughout. The molecule was called inactive in assay [2], in [7], in [8], in [9], in assay [10] and in [11]. The molecule was classed as inactive in assay [12], in [13], in [14], in assay [15], in [16] and in [17].

In the case of `O=C(Cl)OCc1ccccc1`, the Potency entry in assay [1], in assay [3], in [4], in [5], in assay [6] and in assay [18] was “inactive” in each case. In addition, the Potency entry in assay [19] was “inactive”. Further, the molecule was called inactive in [2], in [7], in [8], in assay [9], in assay [10] and in [11]. Also, the molecule was classed as inactive in assay [12], in assay [13], in assay [14], in [15] and in [16].

`CC#Cc1cc(C)nc(Nc2ccccc2)n1`: the Potency result in assay [1], in assay [3], in assay [4], in [5] and in [18] was “inactive” throughout. For the same molecule, the result in [2], in assay [7], in assay [8], in assay [20], in [9] and in assay [10] was inactive. Further, the result in [11], in assay [12], in [13], in [14], in assay [15] and in assay [16] was inactive. Further, the call in [17] was inactive. In [6], the Potency is 27.3 µM (active).

With `Nc1c(Cl)c(F)nc(OCC(=O)O)c1Cl`, the Potency entry in assay [1], in assay [3], in assay [4], in [5], in [6] and in assay [18] was “inactive” throughout. Besides, the call in [2], in [7], in assay [8], in [20], in assay [9] and in assay [10] was inactive. Also, the result in assay [11], in assay [12], in assay [15], in [16] and in assay [17] was inactive.

Regarding `CCOP(=O)(CN(CCO)CCO)OCC`, the Potency result in assay [1], in [3], in assay [4], in [5], in assay [6] and in assay [18] was “inactive” throughout. The molecule was classed as inactive in assay [2], in [7], in [8], in assay [20], in assay [9] and in assay [10]. Further, the call in [11], in assay [12], in [13], in [14], in assay [15] and in assay [16] was inactive. Also, in assay [17], the call was inactive.

As to `Cn1c(N)nc2c3cccnc3ccc21`, the Potency result in assay [1], in assay [3], in [4], in [5] and in [6] was “inactive” in each case. In addition, the result in [2], in assay [7], in assay [8], in assay [20], in [9] and in assay [10] was inactive. The molecule was classed as inactive in [11], in [12], in assay [13], in [15], in assay [16] and in [17].

Regarding `NCC1(CC(=O)O)CCCCC1`, the Potency result in [1], in assay [3], in [4], in assay [5], in assay [6] and in assay [18] was “inactive” in each case. Besides, in [19], the Potency entry was “inactive”. In assay [2], the outcome was inactive. Also, the fluorescence, relative to Rose Bengal in assay [7] was 0.106% [at 18.6 µM]. Moreover, the fluorescence, % of fluorescein control in [8] was 0.0214% [at 18.6 µM]; in [16] it was -0.0096% [at 18.6 µM]. In addition, the fluorescence, % of triamterene in assay [20] is 0.0823% [at 18.6 µM]. Besides, the fluorescence, % of fluorescent control in [9] is 0.0233% [at 18.6 µM]; in assay [11], 0.0173% [at 18.6 µM]; in assay [15], 0.0583% [at 18.6 µM]; in assay [17], 0.027% [at 18.6 µM]. Also, the fluorescence, % of fluorescein in assay [10] is 0.112% [at 18.6 µM]. For the same molecule, the activity change in assay [12] is 0.0242% [at 18.6 µM]. In addition, the fluorescence, % of Rose Bengal in assay [14] is 0.0064% [at 18.6 µM].
